KCNQ2 inh = inhibitors of rat KCNQ2 potassium channel | 310,000 tested, 1.1% active | B-score at 10 µM | O88943 | CHO-K1 KCNQ2, FluxOR thallium flux, 20 min; active compounds read low;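 active = fluorescence ratio B-score at most minus 3 library SDs, with starting brightness B-score within 2 library SDs, cut at about -5.5 in these data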
Target sequence (O88943 whole entry, looked up): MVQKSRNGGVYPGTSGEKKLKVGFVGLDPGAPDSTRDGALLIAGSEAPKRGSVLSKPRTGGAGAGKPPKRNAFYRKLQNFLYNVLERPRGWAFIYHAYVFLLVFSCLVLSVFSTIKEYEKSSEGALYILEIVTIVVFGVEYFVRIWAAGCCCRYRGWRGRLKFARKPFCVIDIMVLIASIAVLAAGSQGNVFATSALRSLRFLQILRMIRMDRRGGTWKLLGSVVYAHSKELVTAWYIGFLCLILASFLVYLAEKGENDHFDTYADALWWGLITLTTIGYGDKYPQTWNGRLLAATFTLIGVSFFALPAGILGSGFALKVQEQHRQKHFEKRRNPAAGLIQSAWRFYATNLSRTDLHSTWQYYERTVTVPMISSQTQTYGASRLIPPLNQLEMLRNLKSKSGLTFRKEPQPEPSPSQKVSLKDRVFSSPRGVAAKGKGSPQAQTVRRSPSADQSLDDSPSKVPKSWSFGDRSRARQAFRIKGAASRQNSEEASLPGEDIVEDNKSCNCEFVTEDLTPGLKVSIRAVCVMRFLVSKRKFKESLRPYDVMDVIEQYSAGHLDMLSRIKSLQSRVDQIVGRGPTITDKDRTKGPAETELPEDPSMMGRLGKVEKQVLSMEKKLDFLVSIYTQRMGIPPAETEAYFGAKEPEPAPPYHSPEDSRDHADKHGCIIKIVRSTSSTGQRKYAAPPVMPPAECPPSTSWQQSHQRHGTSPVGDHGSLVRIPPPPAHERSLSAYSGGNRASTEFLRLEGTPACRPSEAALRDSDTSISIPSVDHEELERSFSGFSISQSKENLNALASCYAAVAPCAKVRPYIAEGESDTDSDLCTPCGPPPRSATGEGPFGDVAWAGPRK
KCNQ2 pot = potentiators of rat KCNQ2 potassium channel | AID 2239 | CHO-K1 KCNQ2, FluxOR thallium flux fluorescence; active compounds read high | B-score at 10 µM | 310,000 tested, 0.54% active | O88943;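 active = fluorescence ratio B-score at least 3 SD of library B-scores, with initial fluorescence B-score within 3 of them, cut at about 5.3 in these data; same plate scores as AID 2156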;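 also: B-score of peak minus minimum over baseline fluorescence ratio after K+ and Tl+ stimulus; positive B-score means potentiation of KCNQ2 with more thallium influx and brighter signal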
Numbers stand for hits; 0 = inactive; - = no result given. An excerpt weighted towards active compounds, which were near 1.6% of everything screened.

SMILES | KCNQ2 inh | KCNQ2 pot
COc1ccc(OCCSc2nnc(CC(=O)Nc3cccc(Cl)c3Cl)n2C)cc1 | -8.1 | 0
Clc1ccc(OCc2cn3ccccc3n2)c2ncccc12 | -6.6 | 0
O=C(O)c1c2c(nc3ccc(S(=O)(=O)N4CCC(C(=O)NCc5ccccc5Cl)CC4)cc13)CCCC2 | 0 | 0
COc1cc([N+](=O)[O-])ccc1NC(=O)NCCCN1CCCC1=O | 0 | -
COc1ccccc1CC(NC(C)=O)C(=O)NC1CCN(C(=O)c2cccc(Cl)c2)CC1 (stereo not given) | 0 | -
O=C(Nc1nc2ccc(Cl)cc2s1)C1CC1 | 0 | 0
NC(=O)CCC(C(=O)O)N1C(=O)c2ccc(O)cc2C1=O (stereo not given) | 0 | 0
COc1ccc(CC(=O)Nc2nc(C)cs2)cc1 | 0 | -
CCOCCCn1c(=S)[nH]c2cc(C(=O)NC3CCCC(C)C3C)ccc2c1=O (stereo not given) | 0 | -
O=[N+]([O-])c1cccc(/C=C/c2nc[nH]c2[N+](=O)[O-])c1 | 0 | 0
COC(=O)c1ccc(Oc2nc(NC(C)C)nc(NC(C)C)n2)cc1 | 0 | -
COc1ccc(NC(=O)CN(C)C(=O)c2sc3cc(Cl)ccc3c2Cl)cc1 | 0 | 0
C/C(=C\C(=O)c1ccc(Br)cc1)Nc1ccc(Cl)cc1 | 0 | -
N#Cc1nc(COc2ccc(Cl)cc2Cl)oc1N1CCN(c2ccccc2)CC1 | -7.71 | 0
O=C(NCC(c1ccco1)N1CCc2ccccc2C1)c1ccccc1 (stereo not given) | 0 | -
O=C(Nc1ncc(Cl)cc1Cl)c1c(F)cccc1Cl | 0 | 0
Cc1ccc2c(c1)N/C(=C(\C=C(/Cl)[N+](=O)[O-])[N+](=O)[O-])N2 | -6.77 | 0
Clc1cccc(N/N=C(\Cc2nc3ccccc3[nH]2)c2ccccc2)c1 | -6.3 | 0
O=C(COC(=O)C1CC(=O)N(Cc2ccccc2)C1)c1ccc(Br)cc1 (stereo not given) | 0 | -
Cc1ccc(N(C(=O)c2csnn2)C(C(=O)NC2CCCCC2)c2cccnc2)c(C)c1 (stereo not given) | 0 | 0
Cc1cc(C)c(NC(=O)COC(=O)Cc2cccs2)c(C)c1 | 0 | 0
CS(=O)(=O)c1ccc(C(=O)Nc2ccc(N3CCCCC3)cc2)c(Cl)c1 | 0 | 0
OC(c1ccccc1)(c1ccc(F)cc1)C(c1ccccc1)N1CCOCC1 (stereo not given) | -5.7 | 0
Oc1ccc(O)c(Cc2nc3ccccc3s2)c1 | -5.56 | 0
O=C(NCC(c1ccco1)N1CCc2ccccc2C1)c1ccc(F)cc1 (stereo not given) | -5.68 | 0
SMILES | KCNQ2 inh | KCNQ2 pot
Cn1c(=O)[nH]c(=O)c2c1nc(N1CCCCC1)n2C/C=N/Nc1ccc(C(=O)O)cc1 | 0 | -
O=C(COC(=O)c1oc2ccccc2c1CSc1ccc(Cl)cc1)NC1CCCC1 | -6.43 | 0
COc1ccccc1NC(=O)CS(=O)(=O)c1cn(CC(=O)N2CCOCC2)c2ccccc12 | 0 | -
CCCc1ccc(OCc2ccc(C(=O)N3CCN(c4ccccn4)CC3)o2)c(OC)c1 | -5.91 | 0
COc1ccc(CCNS(=O)(=O)c2ccc(Br)s2)cc1 | 0 | -
COC(=O)CN1C(=O)[C@H]2[C@@H](c3ccc(C)o3)N3C(=O)CN(Cc4ccccn4)C(=O)[C@@]3(Cc3ccccc3)[C@H]2C1=O | 0 | 0
O=C(c1ccc(Cl)cc1)c1oc2ccccc2c1CS(=O)c1ccccc1 (stereo not given) | -5.7 | 0
C=CCOc1ccc(C(=O)n2cc(C(=O)OC)c3ccccc32)cc1 | -6.2 | 0
Cc1c(CCOC(=O)C23CC4CC(CC(C)(C4)C2)C3)sc[n+]1CC(=O)c1ccccc1 | -6.5 | 0
FC(F)(F)c1nnc(-c2ccccc2)nc1Oc1ccc(Cl)cc1Cl | -7.7 | 0
Brc1ccc(-n2cccc2/C=N/n2cnnc2)cc1 | 0 | 0
Cc1cc(C)nc(SC2c3cccc4cccc(c34)C2NS(=O)(=O)c2ccccc2)n1 (stereo not given) | -5.7 | 0
Cc1ccccc1OC1C(=O)N(Cc2ccc3c(c2)OCO3)C1c1sccc1C (stereo not given) | -6 | 0
Cc1sc(NC(=O)/C=C/c2ccco2)c(C(=O)O)c1C | 0 | 0
Cc1ccc(O)c(C(=O)c2cnc3c(c2)CN(C)C(=O)N3)c1 | 0 | 0
S=C(NCc1ccco1)NC1CCCc2ccccc21 (stereo not given) | 0 | -
Cc1ccc(S(=O)(=O)CC(O)COc2ccc(F)cc2Cl)cc1 (stereo not given) | 0 | 0
CC(COc1ccccc1)N1CCC(CO)(Cc2ccccc2)CC1 (stereo not given) | 0 | 0
CCNc1nc2cccnc2s1 | 0 | -
Cc1ccc(COc2ccc(/C=N/O)cc2)cc1 | 0 | -
C/C(=N\NC(=O)COc1ccccc1-c1ccccc1)c1cccnc1 | -6.4 | 0
CC(C)C1CCN(C(=O)C2CCC(=O)N(CCc3ccc(Cl)cc3)C2)CC1 (stereo not given) | 0 | -
Cc1ccc(C(=O)N(C)CC(=O)Nc2cccc(C)c2C)o1 | 0 | 0
Cc1ccccc1CNC(=O)C(=O)NCC1OCCCN1S(=O)(=O)c1cccs1 (stereo not given) | 0 | -
CCCCN(C(=O)c1ccc(NC(=O)C(C)C)cc1)c1ccccc1 | 0 | -
SMILES | KCNQ2 inh | KCNQ2 pot
COC(=O)c1cccc(COC(=O)c2ccc(N(C)C)cc2)c1 | -6.5 | 0
Cc1ccc(CCNS(=O)(=O)c2ccc3c(c2)N(C)CCO3)cc1 | 0 | -
O=C(O)c1ccc(S(=O)(=O)c2ccc3c(c2)C(=O)N(c2ccc(O)cc2)C3=O)cc1 | 0 | 0
CC(C)(C)C1CCC(=NNc2nc3ccccc3[nH]2)CC1 (stereo not given) | -5.8 | 0
CC1(C)CC(=O)C(N=Nc2ccc(-c3ccccc3)cc2)=C(O)C1 | 0 | -
COc1ccccc1CNC(=O)COC(=O)CSc1ccc(Cl)cc1 | 0 | -
O=C(COc1cccc(Br)c1)N/N=C1\CCSC1 | 0 | -
O=C(O)c1cc(N2C(=O)CCC2=O)ccc1Cl | 0 | 0
Cc1ccc(C)c2[nH]c(=O)c(CN(Cc3ccco3)C(=O)Nc3ccccc3)cc12 | -5.59 | 0
NNC(=O)c1ccccc1CO | 0 | 0
O=C(N1CCN(Cc2ccccc2)CC1)C12CC3CC(CC(C3)C1)C2 | -5.6 | 0
CCCOc1ccc(-c2nc(OC)c3ccccc3n2)cc1 | 0 | -
CC(=O)Nc1ccc(NC(=O)c2ccc(COc3ccccc3Br)o2)cc1 | 0 | 0
COc1cc(CC(=O)Nc2ccc3c(c2)CCC3)cc(OC)c1OC | 0 | 0
COc1ccc(OC)c(NC(=S)N2CCC(C(O)(c3ccccc3)c3ccccc3)CC2)c1 | 0 | 5.9
OCC(O)/C=N/Nc1nc(N2CCCCC2)nc(N2CCCCC2)n1 (stereo not given) | 0 | -
Cc1cccc(N2CCN(C(=O)C(C)n3nc(C)n4c(cc5occc54)c3=O)CC2)c1C (stereo not given) | -6.11 | 0
O=c1c(Cc2c(F)cccc2Cl)c(O)ccn1Cc1ccc(F)cc1 | 0 | -
Clc1ccc(Cc2nnc(-c3ccccc3Br)o2)cc1 | -5.9 | 0
CC(=O)Nc1ccc(NCc2ccc(C)s2)cc1 | 0 | 0
Cc1cc(C)c(NC(=O)/C=C\C(=O)O)c(Cl)c1 | 0 | -
Cc1ccc(C)c(OCC(=O)N/N=C/c2c(C)nn(-c3ccccc3)c2Cl)c1 | -7.4 | 0
Cc1oc(-c2ccc(-c3ccccc3)cc2)nc1CN1CCN(CC(=O)N(C)C)CC1 | 0 | 0
O=C1N/C(=N\c2ccccn2)SC1Cc1ccc(Cl)cc1 (stereo not given) | 0 | 0
C/C(=C/c1ccccc1)C(=O)N1CCN(c2ccccc2F)CC1 | 0 | -
COc1ccc(/C(C)=N/NC(=O)CNC(=O)C(c2ccccc2)c2ccccc2)c(OC)c1 | 0 | 0
